# High-throughput results from PubChem.
# TDP1 cell CPT: qHTS for Inhibitors of human tyrosyl-DNA phosphodiesterase 1 (TDP1): qHTS in cells in presence of CPT; Potency, µM (titrated, usually from 46.2 µM), without a hit: at the top dose activity change, negative = growth inhibition, hits mostly inhibitors; actives 12% (n = 420,000); chicken DT40 Tdp1-/-;hTDP1 cells + 20 nM CPT, ATP luminescence, 48 h; also: potency is read from the fitted curve at half-maximal effect; nearly all actives have a fitted effect of over 55% in size
#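 Chicken DT40 Tdp1-/- cells complemented with human TDP1, 400 cells/well, exposed to compounds plus 20 nM camptothecin for at least 48 h at 37 C; viability read as ATP content by CellTiter-Glo luminescence.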
# TDP1 inh: qHTS Assay for Inhibitors of Tyrosyl-DNA Phosphodiesterase (TDP1); Tyrosyl-DNA phosphodiesterase 1 (Homo sapiens), Q9NUW8; recombinant TDP1, AlphaScreen DNA substrate cleavage; Potency, µM (top dose mostly 130 µM), for inactives: top-dose activity change, negative = inhibition, usual class: inhibitors; actives 0.28% (n = 350,000); AID 485290, 2010; also: potency is read from the fitted curve at half-maximal effect; nearly all actives have a fitted effect of over 40% in size
# Target sequence (Q9NUW8 whole entry, looked up): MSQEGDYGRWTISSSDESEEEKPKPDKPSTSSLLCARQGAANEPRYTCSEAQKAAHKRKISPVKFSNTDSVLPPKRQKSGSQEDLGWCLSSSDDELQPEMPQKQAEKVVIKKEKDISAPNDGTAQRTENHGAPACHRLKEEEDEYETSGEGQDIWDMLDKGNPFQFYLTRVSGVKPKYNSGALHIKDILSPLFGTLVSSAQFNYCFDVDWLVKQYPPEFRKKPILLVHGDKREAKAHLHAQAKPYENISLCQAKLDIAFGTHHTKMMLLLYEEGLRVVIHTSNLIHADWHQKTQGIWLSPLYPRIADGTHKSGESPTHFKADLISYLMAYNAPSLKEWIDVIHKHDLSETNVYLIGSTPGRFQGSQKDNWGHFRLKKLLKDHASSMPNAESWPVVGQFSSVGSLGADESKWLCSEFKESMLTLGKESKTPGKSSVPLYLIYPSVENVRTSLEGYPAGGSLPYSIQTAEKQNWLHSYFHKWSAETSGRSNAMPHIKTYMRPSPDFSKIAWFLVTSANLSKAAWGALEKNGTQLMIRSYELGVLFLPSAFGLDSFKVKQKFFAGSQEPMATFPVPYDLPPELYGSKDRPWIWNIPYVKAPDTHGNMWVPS
#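 Tdp1 1 nM final; 15 min RT w/ cpd; substrate 15 nM, 5 min; beads 10 ug/ml, 10 min; AlphaScreen read. Neg ctrl: no enzyme.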
# Giardia killer: Small Molecules that selectively kill Giardia lamblia: qHTS; Giardia lamblia trophozoite viability; activity change, % at 7.66 µM, hits read low; actives 0.15% (n = 340,000); in the data active = activity change below about -80%; inconclusive = between about -30% and that limit;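 also: parasites exposed to compound for two days anaerobically before the ATP read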
#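 Giardia lamblia trophozoites (100 cells/well) were incubated with compounds for 48 h at 37 deg C under anaerobic conditions. Viability was read as ATP content by one-step luminescence after 15-30 min at room temperature.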
# IL-1B inflam inh: qHTS for Inhibitors of Inflammasome Signaling: IL-1-beta AlphaLISA Primary Screen. THP-1 LPS/ATP IL-1B secretion, AlphaLISA, 16 h; stronger effect = lower value. actives 4.7% (n = 360,000). activity change, % at 57.5 µM; in the data active = activity change below about -50%; inconclusive = mostly about -30% to -49%
#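 THP-1 cells pretreated 1 hr with compounds (up to 57.5 uM final), then stimulated with LPS (250 ng/mL final) plus ATP (1.25 mM final); secreted IL-1B measured by AlphaLISA after 16 hr, decreased signal indicating inhibition.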
# TDP1 cell noCPT: qHTS for Inhibitors of human tyrosyl-DNA phosphodiesterase 1 (TDP1): qHTS in cells in absence of CPT; DT40 Tdp1-/- hTDP1 cells, no CPT, ATP luminescence, 48 h; actives 15% (n = 420,000); Potency, µM (titrated, usually from 46.2 µM), for the others: at the highest dose activity change, negative = growth inhibition, most hits filed as inhibitors; also: potency is read from the fitted curve at half-maximal effect; nearly all actives have a fitted effect of over 55% in size
#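 DT40 Tdp1-/-;hTDP1 cells, no CPT (DMSO vehicle only), 400 cells/well; compounds pin-transferred; ≥48 hr, 37 °C; CellTiter-Glo 30 min RT dark, luminescence read.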
# ELG1 DNA repair: qHTS screen for small molecules that inhibit ELG1-dependent DNA repair in human embryonic kidney (HEK293T) cells expressing luciferase-tagged ELG1; actives 2.3% (n = 330,000); HEK293T ELG1-luciferase reporter, luminescence, 16 h; DNA damage induced by 5-fluorouridine; Potency, µM (titrated, usually from 46.1 µM), without a hit: top-dose activity change, negative = inhibition, hits mostly inhibitors; also: potency is read from the fitted curve at half-maximal effect; nearly all actives have a fitted effect of over 55% in size
#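 5-Fluorouridine DNA damage + compound/DMSO, 2,000 cells/well, 16 h, 37 °C/5% CO2. ONE-Glo, 30 min RT, luminescence. Readout = decrease in reporter signal.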
# An asterisk follows results filed as active; i = inactive; ? = inconclusive; . = no result shown; [ ] = another dose, or the depositor's remark. Rows were chosen to be rich in hits. Some 19% of all compounds tested hit in one or more screens of this group. Unless noted, calls follow the shape of the dose curve; as a rule, active = well fitted curve in the direction sought with a large enough effect; inconclusive = small, poorly fitted or top-dose-only effect, or another doubt; inactive = no such curve, though single readings can be large; an effect the other way counts as inactive or inconclusive. % is scaled to controls: 0 for no effect and ±100 for the full control effect.
SMILES,TDP1 cell CPT,TDP1 inh,Giardia killer,IL-1B inflam inh,TDP1 cell noCPT,ELG1 DNA repair
CCc1nc2c(OCCOc3ccccc3)cccn2c1N(C)C(=O)C1CC1,16µM*,.,.,-7,?,.
COC(=O)c1c(OCc2ccccn2)cc(=O)n2c1CCN(C(=O)c1cc(C(C)C)nn1C)CC2,-3%,.,.,.,-26%,.
O=C(CN1CCOCC1)NN=C1CCCCCCCCCCC1,-8%,5%,-3,-2,-18%,19%
Fc1ccc(N2CCN(c3nc4ccccc4c4nc(-c5ccccc5)nn34)CC2)cc1,?,-2%,.,.,-6%,.
N#C/C(=C\c1cn(-c2ccccc2)nc1-c1cccnc1)c1nnc2n1CCCCC2,?,5%,34,-61*,?,21µM*
N#Cc1c(SCc2ccccc2)nc(N2CCOCC2)c2c1CCCC2,5%,-7%,17,24,-29%,?
Cc1noc(C)c1-c1ccc2ncnc(Nc3ccccc3)c2c1,-28%,.,.,.,?,.
Cn1cccc1/C=N/N1CCN(c2ccccc2)CC1,8%,12%,-6,4,2%,-1%
COc1cccc(C(=O)c2sc(Nc3ccc(F)c(Cl)c3)nc2N)c1,2%,-3%,.,.,-16%,.
N#CCNC(=O)C1c2ccccc2Oc2ccccc21,-7%,.,11,1,-21%,4%
CCCCn1c2ccccc2c2nnc(SCCN3CCCCC3)nc21,?,.,-10,-10,16µM*,5%
O=C(c1cccnc1Cl)N(Cc1ccccc1)Cc1ccccc1,?,1%,-8,-67*,9.2µM*,?
Cc1cc(OC(C)C(=O)NCC2CCC(C(=O)O)CC2)c2c(C)c(C)c(=O)oc2c1 (stereo not drawn),-9%,.,-6,26,-1%,18%
COc1ccccc1OCCCCn1ncc2ccc(OC)c(OC)c2c1=O,?,.,10,39,?,0%
C=CC[C@@H](CC(=O)N(CCO)Cc1ccccc1)C(=O)N[C@H](COC(=O)[C@@H](CC=C)Cc1ccc(F)cc1)Cc1c[nH]c2ccccc12,?,4%,-7,0,?,21µM*
COc1ccc(NC(=O)CSc2nc3c(c(-c4cccs4)c2C#N)CN(C)CC3)cc1OC,29µM*,5%,24,?,?,-11%
COC(=O)C1=C(C(=O)OC)[C@@H]2N(Cc3ccccc3)c3ccccc3[C@@]23C[C@@H](C(=O)OC)N(C(=O)c2cc(C)oc2C)C3=N1,23µM*,3%[12.3 µM],6,-15,18µM*,.
Cc1cccc(NC(=S)N2CCCCC2)c1,?,8%,3,i,?,24%
Cc1ccc(C(=O)Nc2c(C)cc(C)c3cccnc23)cc1,?,-5%,-1,7,16µM*,-1%
COc1ccc2nc3n(c(=O)c2c1)-c1ncccc1C(=O)NC3Cc1ccccc1 (stereo not drawn),12%,.,.,?,?,.
CCC(C)[C@H](NC(=O)[C@@H]1CSC2c3ccccc3C(=O)N21)C(=O)NCc1ccncc1 (stereo partly drawn),-3%,4%,9,-3,34%,-4%
COc1ccc(Cl)cc1NS(=O)(=O)c1ccc2[nH]c3c(c2c1)CCCC3,?,9%,.,.,?,.
CC(=O)N(O)c1ccc(/C=C2\C=Cc3ccccc32)cc1,1.4µM*,.,.,.,3.2µM*,.
COc1ccc(CCN2C(=O)c3oc4ccc(F)cc4c(=O)c3C2c2ccc(C(C)(C)C)cc2)cc1 (stereo not drawn),?,3%,.,.,3.3µM*,.
CCCCN(CC)CCNC(=O)Cn1c(=O)c2cccn2c2cccnc21,?,-8%,.,.,?,.
SMILES,TDP1 cell CPT,TDP1 inh,Giardia killer,IL-1B inflam inh,TDP1 cell noCPT,ELG1 DNA repair
COc1ccccc1S(=O)(=O)c1ccccc1[N+](=O)[O-],-28%,0%,-23,36,0%,-17%
CCn1cc(/C=N\NC(=O)Cc2ccc(Cl)cc2)cn1,10%,2%,-4,-3,7%,8%
COc1ccc2sc(C)[n+](C)c2c1,?,0%,4,-13,18µM*,-19%
O=C(Nc1ccc(N2CCN(C(=O)c3ccco3)CC2)c(Cl)c1)c1cc2ccccc2o1,4.1µM*,2%,-19,-105*,8.2µM*,5.2µM*
COc1ccc(-c2nnn(CC(=O)N3CCN(c4ccccc4OC)CC3)n2)cc1,?,-2%,-12,-17,?,23µM*
Cc1[nH]c2ccccc2c1C(=O)CN1CCN(c2ccc(Cl)cc2)CC1,8%,.,6,20,-28%,-13%
COc1ccc(/C=C2\C(=O)ON=C2c2ccccc2)cc1,?,.,-4,?,21µM*,?
Cc1ccc(NC(=O)Nc2nnc(SCC(=O)N3CCC(C)CC3)s2)cc1,?,3%,.,.,23µM*,.
COc1cc(Cn2c(-c3nonc3N)nc3ccccc32)ccc1C,2.9µM*,5%,-9,7,4.1µM*,15%
O=C(CS(=O)(=O)c1cccc2nsnc12)N1CCN(c2ccccc2F)CC1,-17%,4%,.,.,-21%,.
COc1ccc2[nH]c(C)c(CCNC(=S)Nc3cc(C)ccc3C)c2c1,8.2µM*,7%,-6,4,9.2µM*,6%
Cc1oc(-c2ccc(Cl)cc2)nc1CN1CCC(C(=O)NCCCN2CCOCC2)CC1,29µM*,7%,-22,?,?,-4%
Cc1ccc(C)c(Cn2c(SCC(=O)NCc3ccccc3)nc3ccccc32)c1,?,-1%,.,.,18µM*,.
COc1ccc(CCCNC(=O)C2(C)Cc3c(-c4cccc(C(N)=O)c4)ccnc3O2)cc1 (stereo not drawn),?,.,.,18,?,.
CCC1(CC)NC(=O)N(CC(=O)OC(C)C(=O)Nc2ccc(S(N)(=O)=O)cc2)C1=O (stereo not drawn),-5%,.,.,7,-10%,.
